G9a inh: blocks human histone lysine methyltransferase G9a | G9a H3K9 monomethylation, AlphaScreen, 2 h | Potency, µM (highest dose often 102 µM), most hits filed as inhibitors | 350,000 tested, 8.8% active | AID 504332; further: nearly all actives have a fitted effect of over 75% in size
Target sequence (Q96KQ7 913-1193 limits assumed): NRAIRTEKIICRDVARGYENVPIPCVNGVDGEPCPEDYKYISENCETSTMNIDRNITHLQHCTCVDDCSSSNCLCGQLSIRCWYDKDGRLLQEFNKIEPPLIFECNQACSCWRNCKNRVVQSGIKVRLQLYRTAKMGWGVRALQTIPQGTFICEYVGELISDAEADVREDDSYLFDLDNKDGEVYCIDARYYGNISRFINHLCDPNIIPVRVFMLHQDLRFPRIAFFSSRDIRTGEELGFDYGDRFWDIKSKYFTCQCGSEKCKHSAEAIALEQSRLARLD
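Step 1: enzyme (final 20 nM) with compound, 15 min RT. Step 2: substrate peptide 500 nM and SAM 20 uM, 2 h RT. Step 3: anti-H3K9me1 antibody and AlphaScreen beads, 10 min, then plate read.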
HP1b chromo inh: HP1-beta chromodomain-methylated histone interaction inhibition. P83916. AlphaScreen HP1-beta / biotin-H3K9me3 peptide binding. Potency, µM (top dose mostly 114 µM), most hits filed as inhibitors. 390,000 tested, 0.56% active. AID 540317; further: nearly all actives have a fitted effect of over 70% in size
Target sequence (P83916 whole entry, looked up): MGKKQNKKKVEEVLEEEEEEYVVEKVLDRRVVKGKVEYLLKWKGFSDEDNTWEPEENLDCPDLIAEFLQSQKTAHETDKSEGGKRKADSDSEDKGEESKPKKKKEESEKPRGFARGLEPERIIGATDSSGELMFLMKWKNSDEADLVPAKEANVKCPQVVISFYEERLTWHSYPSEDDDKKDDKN
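AlphaScreen: HP1-beta (50 nM) preformed 30 min with biotin-H3(1-18)K9me3 peptide (50 nM) in PBS pH 7.4, 0.01% Tween-20. Compound added for 30 min at RT, then streptavidin donor/nickel chelate acceptor beads (10 ug/mL) for 30 min.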
BAZ2B block: inhibitors of human BAZ2B bromodomain | Q9UIF8 | AlphaScreen BAZ2B-H3K14Ac peptide displacement | Potency, µM (highest dose often 114 µM), most hits filed as inhibitors | 360,000 tested, 4.4% active; further: nearly all actives have a fitted effect of over 60% in size
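Compounds, titrated to a top concentration of 110 uM, were incubated 30 min at room temperature with preformed BAZ2B/acetyl-K14 H3 peptide complex (50 nM each). Proximity signal was measured by AlphaScreen after 20 min with beads.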
Sfp inh: Sfp phosphopantetheinyl transferase inhibition; Q9F4F7; Biochemical Sfp PPTase activity, qHTS; Potency, µM, actives largely listed as inhibitors; 310,000 tested, 3.5% active; AID 1490;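 further: the enzyme is Sfp with the accession as filed and its product quenches rhodamine fluorescence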
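Reaction rates are the 30-min fluorescence difference (ex 525, em 598 nm) in wells containing 15 nM Sfp, 5 uM rhodamine-CoA and 12.5 uM BHQ-2-YbbR at pH 7.6 with 10 mM MgCl2.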
JMJD2A Tudor inh: inhibitors of human JMJD2A Tudor domain; O75164; AlphaScreen JMJD2A-Tudor / H3K4me3 peptide binding; Potency, µM (series often up to 114 µM), hits mostly inhibitors; 390,000 tested, 4.4% active; further: nearly all actives have a fitted effect of over 50% in size
Of the large screens only hits and unclear results are named; the others gave an inactive call. Rows were chosen to be rich in hits. Some 12% of all compounds tested hit in one or more screens of this group. The call rests on the fitted dose curve; in most records, active means well fitted curve in the direction sought with a large enough effect; inconclusive means small, poorly fitted or top-dose-only effect, or another doubt; inactive means no such curve, though single readings can be large; an effect the other way counts as inactive or inconclusive.

Cc1ccc(S(=O)(=O)N/N=C/c2ccc(OCC(=O)N3CCOCC3)cc2)cc1	none
COc1ccccc1Nc1nc(NCC2CCCO2)c2ccccc2n1 (centres undefined)	JMJD2A Tudor inh 50.1µM
COc1cc(C(=S)N2CCCC2)ccc1OCc1ccc(C)cc1	G9a inh 32µM
COc1ccc(C2NC(Cc3ccccc3)(C(=O)O)C3C(=O)N(c4ccccc4OC)C(=O)C23)cc1 (centres undefined)	G9a inh 50µM
COc1cc(C(=O)NC(=S)Nc2ccc3c(c2)C(=O)N(C)C3=O)cc(OC)c1OC	G9a inh 45µM, JMJD2A Tudor inh inconclusive
O=C(CCc1c[nH]c2ccccc12)Nc1ncccc1O	G9a inh inconclusive, BAZ2B block 56µM
O=C(CSc1oc(-c2ccc(F)cc2)nc1S(=O)(=O)c1ccccc1)c1ccc(Cl)cc1	none (no result: Sfp inh)
Cc1cccc(Oc2nc3c(C)cccn3c(=O)c2/C=C(\C#N)c2nc3ccccc3s2)c1	none (no result: Sfp inh)
Cc1ccccc1-n1c(SC/C(O)=C(\C#N)c2nc3ccccc3[nH]2)nnc1-c1ccncc1	G9a inh inconclusive, HP1b chromo inh inconclusive, JMJD2A Tudor inh 79µM
Cc1cc(OCC(=O)N(Cc2ccc(N(C)C)cc2)C2CCS(=O)(=O)C2)cc(C)c1Cl (centres undefined)	G9a inh inconclusive, BAZ2B block 10µM, JMJD2A Tudor inh 40µM (no result: Sfp inh)
Cc1sc(NC(=O)c2ccco2)nc1-c1ccccc1	none
Cc1nnc(SCC(=O)N/N=C/c2ccc(-c3ccc(C)c(Cl)c3)o2)s1	G9a inh 11.2µM, HP1b chromo inh inconclusive
O=C(Nc1nccs1)[C@@H]1CCCN1S(=O)(=O)c1ccccc1F	G9a inh 40µM (no result: Sfp inh)
CN(C)S(=O)(=O)c1cccc(N=C2NN=C(c3ccccc3)CS2)c1	G9a inh 35µM, HP1b chromo inh inconclusive
Cc1cc(C)cc(NC(=O)C2CCC(CNC(=O)[C@@H]3Cc4ccccc4CN3)CC2)c1 (some centres undefined)	none
O=C(/C=C/c1ccc(O)c(O)c1)c1ccccc1O	G9a inh 12.6µM, HP1b chromo inh 44.7µM, BAZ2B block 39.8µM, JMJD2A Tudor inh 3.55µM
CC(C(=O)O)N1C(=O)C2C3c4ccccc4C(c4ccccc43)[C@@H]2C1=O (some centres undefined)	none
CCN(CCNC(=O)C1CCN(Cc2nc(-c3ccc(Cl)cc3)oc2C)CC1)c1ccccc1	G9a inh inconclusive, HP1b chromo inh inconclusive, BAZ2B block 14µM, Sfp inh inconclusive, JMJD2A Tudor inh 50µM
COc1ccccc1N1C(=O)C2ON(c3ccccc3)C(c3ccc(N(C)C)cc3)C2C1=O (centres undefined)	G9a inh 8.9µM, BAZ2B block 35µM, Sfp inh 45µM (no result: HP1b chromo inh, JMJD2A Tudor inh)
c1ccc2c(c1)nc(Nc1ccc(N3CCCCC3)cc1)c1nncn12	G9a inh 16µM, HP1b chromo inh inconclusive, BAZ2B block 28µM, JMJD2A Tudor inh 45µM
CCc1c(C(=O)NCc2cnn(C)c2)csc1C	G9a inh inconclusive, Sfp inh inconclusive
CCOC(=O)C1CCCN(S(=O)(=O)c2cc3c(cc2Cl)NC(=O)CO3)C1 (centres undefined)	none (no result: G9a inh)
CCOC(=O)C1CCCN(CC(O)COCc2ccc3c(c2)OCO3)C1 (centres undefined)	G9a inh 11µM, HP1b chromo inh inconclusive, BAZ2B block 56µM, JMJD2A Tudor inh 1µM
N#C/C(=N\Nc1ccc(S(=O)(=O)N2CCc3ccccc32)cc1)C(N)=S	G9a inh 16µM, HP1b chromo inh 6.3µM, BAZ2B block 32µM, Sfp inh inconclusive, JMJD2A Tudor inh inconclusive
C=CCSC1=N/C(=C\c2cc(OCC)c(OC(C)=O)c([N+](=O)[O-])c2)C(=O)S1	G9a inh 13µM, HP1b chromo inh 28µM, BAZ2B block 35µM, Sfp inh 56µM, JMJD2A Tudor inh 18µM
COc1ccc(C(=O)N/N=C/c2sc(N3CCOCC3)nc2-c2ccccc2)cc1OC	none
O=C(c1ccccc1)N1CCN(c2ccc(N3CCOCC3)nn2)CC1	none (no result: Sfp inh)
CC(C)CNC(=O)C1CCCN1S(=O)(=O)c1ccc(Cl)cc1 (centres undefined)	BAZ2B block inconclusive
COc1cccc(/C=C/C(=O)c2ccc(NC3=NCCCS3)cc2)c1	G9a inh 44.7µM, BAZ2B block inconclusive, JMJD2A Tudor inh inconclusive
Cc1c(NC(=O)CN(c2ccccc2)S(=O)(=O)c2ccc(F)cc2)c(=O)n(-c2ccccc2)n1C	none (no result: G9a inh)
Cc1ccc2cc(CN(Cc3ccco3)C(=S)NCC3CCCO3)c(=O)[nH]c2c1 (centres undefined)	none
O=C(CCc1ccccc1)NCc1ccncc1	none
Fc1cccc(Cl)c1CNn1cn[nH]c1=S	G9a inh 8.91µM, JMJD2A Tudor inh 50.1µM
O=C(c1cnc2ccccc2n1)N1CCN(c2ccc(C(F)(F)F)cn2)CC1	none
Cc1ccc(C(=O)Oc2coc(CSc3nnc(NC(=O)c4cccs4)s3)cc2=O)cc1	G9a inh 12.6µM
CCOC(=O)N1CCN(c2c(NCCCN(C)c3ccccc3)c(=O)c2=O)CC1	G9a inh inconclusive
O=C(c1ccco1)[C@@H]1[C@@H]2C(=O)N(c3ccc(Br)cc3)C(=O)[C@@H]2C2c3ccccc3C=CN21 (some centres undefined)	BAZ2B block inconclusive, JMJD2A Tudor inh inconclusive
COc1ccc(CCNC(=O)NCCc2c[nH]c3ccccc23)cc1OC	none
COC(=O)c1sc(NC(=O)c2ccc([N+](=O)[O-])o2)c(C#N)c1C	G9a inh 13µM, HP1b chromo inh inconclusive, BAZ2B block inconclusive, Sfp inh 25µM, JMJD2A Tudor inh inconclusive
Cc1cc(C)n(/N=C/c2cc([N+](=O)[O-])ccc2O)c(=O)c1	G9a inh inconclusive, BAZ2B block 50µM, JMJD2A Tudor inh inconclusive
O=C(NC(=S)NNC(=O)c1ccccc1O)c1ccc(F)cc1	BAZ2B block inconclusive, JMJD2A Tudor inh 56µM
COc1ccc(NCC(=O)N/N=C2\CCCC(C)C2)cc1 (centres undefined)	none
O=C1Nc2ccccc2/C1=C/c1cccnc1	none
S=c1[nH]nc(COc2ccc(Cl)cc2)n1-c1ccccc1	none
O=C(Nc1ccc(N2CCCC2)cc1)c1cccc(Cl)c1	G9a inh inconclusive, JMJD2A Tudor inh inconclusive
C#CCOCCOCCOCCNc1nc(N2CCN(C(=O)CCCCCCCCCCNC(=O)Cn3cc(C[C@@H](C)O)nn3)CC2)nc(N2CCN(C(=O)CCCCCCCCCCNC(=O)[C@H](CCCN=C(N)N)n3cc(C[C@@H](C)CC)nn3)CC2)n1	HP1b chromo inh inconclusive, BAZ2B block inconclusive, JMJD2A Tudor inh 45µM (no result: Sfp inh)
COC(=O)c1ccc(OC(=O)/C=C/c2ccco2)cc1	G9a inh inconclusive, HP1b chromo inh inconclusive
CCOc1ccc2[nH]c(=S)[nH]c2c1	G9a inh inconclusive, JMJD2A Tudor inh 44.7µM
COC(=O)c1cc(C(=O)NCc2ccc3c(c2)OCO3)cc([N+](=O)[O-])c1	none
CN=C1SC(CC(=O)Nc2c(C)cccc2C)C(=O)N1/N=C/c1cccs1 (centres undefined)	none
C#CCN1C(=O)C2C(C(=O)NC)C3C=CC2(O3)C1C(=O)NCc1ccc(OC)cc1 (centres undefined)	none
Cc1ccc(Cn2cc(/C=N/Nc3ccc([N+](=O)[O-])cn3)c3ccccc32)cc1	G9a inh 50.1µM
Cc1[nH]nc(SCC(=O)Nc2ccc(C#N)cc2)c1[N+](=O)[O-]	G9a inh 35.5µM
CCOC(=O)/C(C)=N/NC(=O)c1cccc([N+](=O)[O-])c1	none
C=CCn1c(=S)[nH]c2sc3c(c2c1=O)CCCC3	none
Nc1ccc2cccc(O)c2c1	HP1b chromo inh inconclusive, JMJD2A Tudor inh 28µM (no result: G9a inh, BAZ2B block, Sfp inh)

Source: PubChem (National Center for Advancing Translational Sciences (NCATS))
